Data published in the supplement of paper PMC12819154, “High-throughput peptide-centric local stability assay extends protein–ligand identification to membrane proteins, tissues and bacteria” (Nature Structural & Molecular Biology, 2025).

compound: CN[C@@H]1C[C@H]2O[C@@](C)([C@@H]1OC)n1c3ccccc3c3c4c(c5c6ccccc6n2c5c31)C(=O)NC4 [staurosporine]; assay: log2 fold change of tryptic peptide abundance, ligand vs vehicle (limited proteolysis) (log2 ratio); higher = more trypsin-susceptible (destabilized); details: ligand concentration: 20 uM; sample: mouse liver crude lysate; replicate design: treated separately

Chain of UniProt P55096 (P55096 whole entry): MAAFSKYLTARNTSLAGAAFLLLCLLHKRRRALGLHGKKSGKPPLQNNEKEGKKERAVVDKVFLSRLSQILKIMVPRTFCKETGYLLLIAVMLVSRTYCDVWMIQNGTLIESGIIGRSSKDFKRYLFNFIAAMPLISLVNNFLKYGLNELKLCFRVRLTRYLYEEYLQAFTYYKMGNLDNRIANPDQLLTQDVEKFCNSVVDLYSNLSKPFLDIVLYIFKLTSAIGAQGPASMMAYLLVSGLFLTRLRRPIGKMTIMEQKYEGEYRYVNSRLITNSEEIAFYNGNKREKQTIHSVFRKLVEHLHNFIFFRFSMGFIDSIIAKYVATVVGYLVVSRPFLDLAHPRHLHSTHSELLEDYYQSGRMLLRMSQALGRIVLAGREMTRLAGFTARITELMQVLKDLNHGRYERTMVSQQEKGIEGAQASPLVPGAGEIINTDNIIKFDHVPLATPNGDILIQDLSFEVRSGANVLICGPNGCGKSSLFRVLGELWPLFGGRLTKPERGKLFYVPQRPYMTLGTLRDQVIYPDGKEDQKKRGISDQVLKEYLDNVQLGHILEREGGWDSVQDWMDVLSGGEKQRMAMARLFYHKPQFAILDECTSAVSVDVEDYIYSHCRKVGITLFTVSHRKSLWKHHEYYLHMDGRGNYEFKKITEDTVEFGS
Chain of UniProt Q8C9S4 (Q8C9S4 whole entry): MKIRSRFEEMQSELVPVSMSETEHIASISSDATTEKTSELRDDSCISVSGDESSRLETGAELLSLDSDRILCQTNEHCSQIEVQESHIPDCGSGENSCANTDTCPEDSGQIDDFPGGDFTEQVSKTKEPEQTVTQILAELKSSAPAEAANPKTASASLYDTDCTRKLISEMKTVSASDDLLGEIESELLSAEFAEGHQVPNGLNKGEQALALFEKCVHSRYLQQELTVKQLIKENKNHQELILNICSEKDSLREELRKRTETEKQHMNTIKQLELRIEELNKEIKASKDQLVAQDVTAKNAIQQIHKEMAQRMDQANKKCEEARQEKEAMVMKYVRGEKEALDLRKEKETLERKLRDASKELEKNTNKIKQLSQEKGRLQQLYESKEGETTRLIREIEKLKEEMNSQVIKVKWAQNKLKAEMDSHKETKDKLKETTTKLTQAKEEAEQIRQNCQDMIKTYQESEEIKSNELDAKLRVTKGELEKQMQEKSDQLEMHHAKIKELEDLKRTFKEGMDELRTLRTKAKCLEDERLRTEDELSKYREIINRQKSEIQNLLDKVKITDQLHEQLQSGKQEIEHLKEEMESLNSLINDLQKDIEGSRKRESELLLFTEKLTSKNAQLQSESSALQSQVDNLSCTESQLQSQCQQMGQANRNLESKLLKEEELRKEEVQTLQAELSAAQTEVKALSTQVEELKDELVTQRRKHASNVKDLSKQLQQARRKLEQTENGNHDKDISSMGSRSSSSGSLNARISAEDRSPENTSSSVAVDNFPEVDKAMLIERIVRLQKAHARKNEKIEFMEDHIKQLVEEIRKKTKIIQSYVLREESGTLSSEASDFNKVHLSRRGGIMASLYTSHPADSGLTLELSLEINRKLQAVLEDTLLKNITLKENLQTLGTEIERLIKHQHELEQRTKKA
Chain of UniProt Q61136 (Q61136 whole entry): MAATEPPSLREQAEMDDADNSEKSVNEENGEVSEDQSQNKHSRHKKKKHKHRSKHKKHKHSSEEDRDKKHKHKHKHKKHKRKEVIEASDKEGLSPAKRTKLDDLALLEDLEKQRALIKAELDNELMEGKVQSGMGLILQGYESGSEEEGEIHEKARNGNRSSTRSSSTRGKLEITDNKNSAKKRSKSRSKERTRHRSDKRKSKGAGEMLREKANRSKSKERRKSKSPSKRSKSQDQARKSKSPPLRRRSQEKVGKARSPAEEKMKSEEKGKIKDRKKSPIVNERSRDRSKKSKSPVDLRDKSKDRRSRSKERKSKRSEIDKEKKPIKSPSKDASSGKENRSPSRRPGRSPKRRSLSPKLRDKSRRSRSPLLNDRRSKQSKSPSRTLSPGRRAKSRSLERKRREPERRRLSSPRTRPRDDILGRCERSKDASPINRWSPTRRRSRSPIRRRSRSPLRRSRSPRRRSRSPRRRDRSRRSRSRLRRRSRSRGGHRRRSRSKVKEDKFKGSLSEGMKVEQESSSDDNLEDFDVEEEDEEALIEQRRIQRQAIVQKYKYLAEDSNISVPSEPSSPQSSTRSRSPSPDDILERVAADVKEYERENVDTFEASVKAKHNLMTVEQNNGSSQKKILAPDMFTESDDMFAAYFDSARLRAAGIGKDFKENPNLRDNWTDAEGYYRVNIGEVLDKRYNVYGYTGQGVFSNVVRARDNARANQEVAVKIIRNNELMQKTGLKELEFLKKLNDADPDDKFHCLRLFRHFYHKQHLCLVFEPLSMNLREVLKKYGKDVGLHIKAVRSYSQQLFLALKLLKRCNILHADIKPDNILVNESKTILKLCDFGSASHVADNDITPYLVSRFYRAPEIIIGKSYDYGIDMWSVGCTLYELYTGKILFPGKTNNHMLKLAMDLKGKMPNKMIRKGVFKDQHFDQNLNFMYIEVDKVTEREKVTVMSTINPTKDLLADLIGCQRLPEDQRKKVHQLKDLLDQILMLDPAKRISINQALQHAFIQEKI
Chain of UniProt Q9WVD5 (Q9WVD5 whole entry): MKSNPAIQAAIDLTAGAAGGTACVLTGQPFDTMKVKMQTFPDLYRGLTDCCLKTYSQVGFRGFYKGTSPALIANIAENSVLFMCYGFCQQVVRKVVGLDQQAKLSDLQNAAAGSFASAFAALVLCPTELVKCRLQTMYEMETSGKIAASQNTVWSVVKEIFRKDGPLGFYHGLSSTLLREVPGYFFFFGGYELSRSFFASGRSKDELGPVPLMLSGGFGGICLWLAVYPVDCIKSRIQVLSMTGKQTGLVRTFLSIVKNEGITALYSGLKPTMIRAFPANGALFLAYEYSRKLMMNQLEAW
Chain of UniProt Q9Z1M4 (Q9Z1M4 whole entry): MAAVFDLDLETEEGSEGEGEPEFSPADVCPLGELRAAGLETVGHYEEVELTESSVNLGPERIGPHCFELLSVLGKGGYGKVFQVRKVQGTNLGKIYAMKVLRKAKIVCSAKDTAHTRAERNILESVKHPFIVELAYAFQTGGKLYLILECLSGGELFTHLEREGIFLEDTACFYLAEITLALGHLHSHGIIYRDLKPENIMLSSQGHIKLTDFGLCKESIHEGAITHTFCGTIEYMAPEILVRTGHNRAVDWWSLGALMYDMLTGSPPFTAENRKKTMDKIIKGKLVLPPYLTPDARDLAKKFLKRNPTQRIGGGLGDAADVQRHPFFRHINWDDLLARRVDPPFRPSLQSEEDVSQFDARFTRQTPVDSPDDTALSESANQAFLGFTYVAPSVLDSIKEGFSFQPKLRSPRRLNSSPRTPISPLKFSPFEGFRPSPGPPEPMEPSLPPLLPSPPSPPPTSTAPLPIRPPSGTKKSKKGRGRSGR
Chain of UniProt Q91WL5 (Q91WL5 whole entry): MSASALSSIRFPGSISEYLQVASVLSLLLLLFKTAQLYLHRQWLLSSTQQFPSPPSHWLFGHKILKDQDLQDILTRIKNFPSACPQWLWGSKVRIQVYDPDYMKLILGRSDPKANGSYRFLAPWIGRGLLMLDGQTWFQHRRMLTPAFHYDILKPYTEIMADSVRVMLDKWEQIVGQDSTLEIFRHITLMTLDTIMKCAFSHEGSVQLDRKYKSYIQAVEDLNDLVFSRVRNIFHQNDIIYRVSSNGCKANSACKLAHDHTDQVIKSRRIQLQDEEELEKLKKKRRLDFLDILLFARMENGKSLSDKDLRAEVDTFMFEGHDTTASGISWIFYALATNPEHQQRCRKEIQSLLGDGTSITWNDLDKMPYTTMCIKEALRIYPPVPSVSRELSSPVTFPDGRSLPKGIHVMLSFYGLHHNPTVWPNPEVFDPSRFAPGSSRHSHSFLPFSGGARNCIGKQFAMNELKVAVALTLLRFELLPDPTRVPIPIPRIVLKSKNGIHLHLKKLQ

| Target | log2 fold change |
| --- | --- |
| UniProt Q9Z1M4 (peptide sequence: IGPHCFELLSVLGK, peptide start residue: 62) | -0.47 |
| UniProt Q91WL5 (peptide sequence: GLLMLDGQTWFQHR, peptide start residue: 128) | 0.409 |
| UniProt Q9WVD5 (peptide sequence: TYSQVGFR, peptide start residue: 54) | -1.35 |
| UniProt P47962 (peptide sequence: GAVDGGLSIPHSTK, peptide start residue: 165) | 0.536 |
| UniProt Q61136 (peptide sequence: LNDADPDDKFHCLR, peptide start residue: 739) | -1.19 |
| UniProt Q8C9S4 (peptide sequence: QEIEHLK, peptide start residue: 574) | -1.24 |
| UniProt P55096 (peptide sequence: EKQTIHSVFRK, peptide start residue: 288) | 0.493 |
